About 5,700 (36%) of roughly 16,000 compounds were called active. About 24% were inconclusive and are not listed. The list shows a part of the results. Values without a mark were called inactive. Calls come from the whole dose curve; as a rule, active = well fitted curve in the direction sought with a large enough effect; inconclusive = small, poorly fitted or top-dose-only effect, or effect the other way; inactive = no such curve, though single readings can be large or run the other way.
% is set by controls: 0 for no effect and ±100 for the full control effect.

For this assay, the target named is Cytochrome P450 1A2 (Homo sapiens) (UniProt P05177). Nature of the assay: Cytochrome panel assay with activity outcomes. To be noted: recombinant CYP, pro-luciferin dealkylation, luminescence, p450-cyp1a2; series mostly up to 57.1 µM; activity, negative = inhibition: at the top concentration.
Sequence of Cytochrome P450 1A2 (Homo sapiens) (P05177 whole entry, looked up): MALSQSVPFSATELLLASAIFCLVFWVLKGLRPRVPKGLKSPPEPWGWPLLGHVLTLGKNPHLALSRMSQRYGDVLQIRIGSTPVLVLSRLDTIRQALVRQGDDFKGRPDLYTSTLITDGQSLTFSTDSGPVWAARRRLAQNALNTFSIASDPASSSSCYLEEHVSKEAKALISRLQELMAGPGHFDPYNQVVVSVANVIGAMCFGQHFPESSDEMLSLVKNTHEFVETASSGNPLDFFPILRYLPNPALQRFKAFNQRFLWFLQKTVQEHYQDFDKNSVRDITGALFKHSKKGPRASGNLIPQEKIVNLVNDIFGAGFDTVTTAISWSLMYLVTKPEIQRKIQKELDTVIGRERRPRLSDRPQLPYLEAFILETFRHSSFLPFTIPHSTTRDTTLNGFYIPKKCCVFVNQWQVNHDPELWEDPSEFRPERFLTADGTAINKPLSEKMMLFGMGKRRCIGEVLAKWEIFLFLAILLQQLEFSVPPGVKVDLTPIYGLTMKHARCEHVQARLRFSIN
Consider `CC(C)NC(=O)N1CCCC2(CCN(C(=O)c3cccn3C)CC2)C1`, for which the “activity, negative = inhibition” value was -12.4%. As usually defined, the AC50 is the concentration giving half of the maximal activity seen. With `Cc1cc(NC(=O)c2ccc(S(=O)(=O)Nc3ccccc3)cc2)no1`, the half-maximal activity concentration (AC50) is 5.01 µM (active).

In the case of `COCCn1c(=O)c(-c2ccccc2)nc2cnc(OC)nc21`, the AC50 was 1 µM (active).

For `O=C(Oc1ccc(C(=S)N2CCOCC2)cc1Br)c1cc(Cl)ccc1Cl`, the “activity, negative = inhibition” value is -15.3%.

With `COc1ccc(CCn2c(C)cc(C(=O)CSc3nc(N)cc(=O)[nH]3)c2C)cc1`, the “activity, negative = inhibition” value was -28.1%. For `CN1CCN(c2ncc3nc(-c4cccs4)c(=O)n(C[C@H]4CCCO4)c3n2)CC1`, the half-maximal activity concentration (AC50) is 12.6 µM (active). `Cc1ccc(S(=O)(=O)Nc2nc(C)c(NC(=O)Nc3ccc(Cl)cc3Cl)s2)cc1`: the “activity, negative = inhibition” value was -25.6%. Take `COC(=O)[C@@]1(Cc2ccccc2)[C@@H]2C(=CC(=O)[C@H]2CC(=O)C(=O)N(C)C)CN1C(=O)c1ccccc1`: the “activity, negative = inhibition” value is -12.1%. Same read-out and setting: the value for `Cc1cc(C)c2nc3c(c([C@H](O)[C@@H]4CCCCN4)c2c1)CC/C3=C/c1ccc(Cl)cc1` was -20.6% [at 11.4 µM]; that for `CC(C)NC(=O)N1CCC2(CC1)CCN(C(=O)c1cnccn1)CC2` was 0.219%. As to `Cc1cc(NC(=O)C2CCCCC2)nc2c1c(=O)oc1ccccc12`, the AC50 was 3.16 µM (active).

As to `O=C(O)CCC(O)=C1S(=O)(=O)OCCOS1(=O)=O`, the activity, negative = inhibition was -21.5% [at 11.4 µM]. On to `COc1ccc(-n2c(C)n[nH]c2=O)cc1OC`, for which the “activity, negative = inhibition” value was -13.2%. For `O=S(=O)(c1ccc(F)cc1)n1ccc(-c2cnc(-c3ccccc3)s2)n1`, the AC50 is 2.24 µM (active). Still for that read-out and setting: next, `CC1=C(C)/C(=N\OC(=O)/C=C/c2ccccc2)C=CC1=O`: 14.1 µM (active). Consider `CN(C(=S)NC(=O)c1ccccc1Br)C1CCCCC1`, for which the AC50 is 14.1 µM (active).

As for `COc1cc(-c2nnc(SCC3(c4ccccc4)OCCO3)o2)cc(OC)c1OC`, the AC50 is 12.6 µM (active). Consider `CCOC(=O)C1CN(S(=O)(=O)c2cccc(C(F)(F)F)c2)c2cc(CC(=O)OC)ccc2O1` (stereo unspecified), for which the “activity, negative = inhibition” value is 3.52%. Turning to `Cc1c(NC(=O)CSc2nnnn2C)c(=O)n(-c2ccccc2)n1C`, the “activity, negative = inhibition” value is 16.8%.

Turning to `N#CC(CC(=O)O)=C(c1ccccc1)c1ccccc1`, the activity, negative = inhibition was -14.5% [at 2.29 µM]. Take `c1cc(CNCCCN2CCOCC2)ccn1`: the “activity, negative = inhibition” value is -3%. On the same count and under the same terms, the value for `O=C(O)[C@H]1CCCN(CCC=C(c2ccccc2)c2ccccc2)C1` was -1.11%; that for `CCOC(=O)N1CCN(S(=O)(=O)Cc2ccccc2)CC1` was -29.3%.

As to `O=C(N/N=C1/C[C@@H](O)[C@@H](O)[C@@H]2[C@H]3C(=O)N(c4ccc(F)cc4F)C(=O)[C@@H]3CC[C@H]12)OCc1ccccc1`, the “activity, negative = inhibition” value is -2.59% [at 11.4 µM]. Turning to `O=S(=O)(c1ccc(Cl)cc1)c1cnc(-c2cccnc2)nc1-c1ccccc1`, the “activity, negative = inhibition” value is -29.7%. On to `CC(=O)OCc1c(C(F)(F)F)nn(C)c1Sc1ccccc1`, for which the AC50 is 15.8 µM (active). On the same count and under the same terms, the value for `c1ccc(CSc2nnc([C@@H]3CCCN3)o2)cc1` was 25.1 µM (active); that for `Cc1c(Cl)c([N+](=O)[O-])nn1Cc1ccc(C(=O)N/N=C\c2cccc(Br)c2)o1` was 3.16 µM (active). On to `C=C(C)[C@H]1CC=C(C)/C(=N/NC(=O)CNc2ccccc2OC)C1`, for which the AC50 is 15.8 µM (active). As for `O=C1C2C3C=CC(C3)C2C(=O)N1/N=C/c1cn(Cc2ccccc2)c2ccccc12` (stereo unspecified), the AC50 is 15.8 µM (active). Turning to `Cc1nc2c3cnn(-c4ccc(C)c(C)c4)c3ncn2n1`, the AC50 was 8.91 µM (active). As for `Cc1nc2cnc(N(C)C)nc2n(Cc2ccc(F)cc2)c1=O`, the AC50 is 2 µM (active).

For `CS(=O)(=O)N(CC(=O)O)Cc1ccccc1`, the “activity, negative = inhibition” value is 4.38% [at 11.4 µM]. Still for that read-out and setting: the value for `Cn1c(=O)c2[nH]c(-c3ccc(S(=O)(=O)O)cc3)nc2n(C)c1=O` was -17.6%. On to `CCCc1nnc(SCC(=O)N2CCCCC2)n1CC1CCCO1` (stereo unspecified), for which the “activity, negative = inhibition” value was 0.426%.

As for `COC(=O)C/C=C\[C@@H](C)[C@@H](/C=N\OC[C@@H](O)COCc1ccco1)OC`, the activity, negative = inhibition was -1.53% [at 11.4 µM].

Take `CCNC(=S)NNC(=O)c1cc(C)on1`: the “activity, negative = inhibition” value is -11.2%. On the same count and under the same terms, next, `Cc1cc(CNC(=O)[C@H]2C[C@@H]2[C@H](NP(=O)(c2ccccc2)c2ccccc2)c2ccccc2)nn1C`: -8.49%.

With `CC(=O)N[C@H]1[C@@H](O[C@@H](C)C(=O)O)[C@H](O)[C@H](CO)O[C@@H]1O`, the “activity, negative = inhibition” value was -2.92% [at 25.6 µM]. Still for that read-out and setting: next, `C[C@@H]1NC(=O)[C@@H](C)COC(=O)[C@H](C)NC(=O)[C@@H](C)COC1=O`: 0.211% [at 11.4 µM]; `Cc1occc1C(=O)NNC(=O)Cc1ccccc1`: -11.2%. Turning to `CCCCCn1c(SCc2ccncc2)nc2cc(C(=O)NCc3ccco3)ccc2c1=O`, the AC50 was 4.47 µM (active). For `c1ccc(-n2ncc3c(NCCCN4CCOCC4)ncnc32)cc1`, the “activity, negative = inhibition” value is -22.5%.

For `Cc1sc(NC(=O)C2CCCCC2C(=O)O)c(C(N)=O)c1C` (stereo unspecified), the “activity, negative = inhibition” value was -17.7%.

For `NCCNC(=O)c1ncsc1-c1cccc(F)c1`, the AC50 is 10 µM (active). For `CC(=O)OC[C@@H]1O[C@@H](O/N=C2/C[C@@H](O)[C@@H](O)[C@@H]3[C@@H]4C(=O)N(Cc5ccccc5)C(=O)[C@H]4CC[C@H]23)[C@H](OC(C)=O)[C@H](OC(C)=O)[C@@H]1OC(C)=O`, the activity, negative = inhibition is -1.74% [at 11.4 µM].

`O=C(NCCc1c[nH]c2ccccc12)C1CCN(c2nnc(N3CCCC3=O)s2)CC1`: the AC50 was 20 µM (active). For the molecule `C1CCc2c(nc3nnnn3c2NC2CCCC2)C1`, the AC50 is 11.2 µM (active).

Consider `Cc1ccc(Nc2c([N+](=O)[O-])ccc3c2=NC2(CCCCC2)N=3)cc1`, for which the AC50 was 15.8 µM (active). On to `N#CCCn1cc(/C=N/O)c(-c2ccc(Cl)cc2)n1`, for which the AC50 was 0.891 µM (active). Regarding `CC(C)C(=O)N[C@H]1CCCN1C(=O)/C=C\c1ccccc1`, the activity, negative = inhibition is 1.37% [at 11.4 µM]. As for `N#CCCn1c(=O)c(-c2cccc(C#N)c2)nc2cnc(Oc3cccc(Cl)c3)nc21`, the “activity, negative = inhibition” value was -17.1%. The same measure, in the same setting: the value for `CCN[C@@H]1C[C@H](C)S(=O)(=O)c2sc(S(N)(=O)=O)cc21` was -7.71% [at 25.6 µM]; that for `CN(C)CCCn1cnc2cc(Cl)c(Cl)cc21` was -19.9% [at 2.29 µM]; that for `Cc1ccc(S(=O)(=O)Oc2cc(N)c3c(n2)CCC3)cc1` was -19.4% [at 2.29 µM]. `O=C(O)c1c(Br)c(Br)c(Br)c(Br)c1C1c2ccc(O)cc2Oc2cc(O)ccc21`: the activity, negative = inhibition is -6.83% [at 2.29 µM]. Same read-out and setting: the value for `COCC(=O)N1CCC2(CCCN(Cc3ccccc3OC)C2)CC1` was -2.98%. For the molecule `CN(C)c1ccc(-c2cc(NCc3cccnc3)ncn2)cc1`, the AC50 was 0.398 µM (active). On the same count and under the same terms, next, `Cc1cnc(CNc2ccnc(-c3ccc(N(C)C)cc3)n2)cn1`: 2.51 µM (active); `CN=c1nc(-c2ccccc2)n(-c2ccccc2)s1`: 5.01 µM (active).

Consider `COc1cc(C(=O)NCc2cccc3ccccc23)cc(Cl)c1OC`, for which the AC50 was 10 µM (active). With `CC(C)(N=NC(C)(C)C(=N)N)C(=N)N`, the activity, negative = inhibition was -4.86% [at 11.4 µM].

For the molecule `CCCCOC(OCCCC)[C@H](O)CSc1ccc2ccccc2c1`, the activity, negative = inhibition was -1.2% [at 11.4 µM]. On the same count and under the same terms, next, `COc1ccccc1-c1c(C)oc2c(CN3CCN(CCO)CC3)c(O)ccc2c1=O`: -1.03%. Same read-out and setting: the value for `C[N+](C)(C)c1ccc([C@H](N)C(=O)O)cc1` was -19.7% [at 11.4 µM]. As for `COc1ccccc1OCCOc1ccc(/C=C2/C(=N)N3OC(C)=CC3=NC2=O)cc1OC`, the “activity, negative = inhibition” value was -4.69%.

Turning to `O=C(NNS(=O)(=O)c1ccc(Cl)cc1)c1cnn(-c2ccccc2)c1-n1cccc1`, the AC50 was 17.8 µM (active). Consider `CO[C@]1(C2=NCCN2)COc2ccccc2O1`, for which the “activity, negative = inhibition” value is -19%. On the same count and under the same terms, the value for `COc1ccc(OCc2nnc(SCC(=O)N3c4ccccc4Sc4ccc(Cl)cc43)o2)cc1` was -0.153%; that for `C[N+](C)(C)CCOC(=O)CCC(=O)OCC[N+](C)(C)C` was -4.51%.

`COc1ccc2[nH]cc(CCNc3ccnc(-c4cccc(NS(C)(=O)=O)c4)n3)c2c1`: the AC50 is 1.58 µM (active). On to `COC(=O)C1=C(C)[C@@H](O)[C@@H](C)[C@H](c2c(OC)c(OC)c(C)c(OC)c2OC)O1`, for which the activity, negative = inhibition is -10.1% [at 11.4 µM]. For the molecule `CCCNC(=O)OC[C@@H]1O[C@H](CCO/N=C(\C)CCC(=O)OC[C@@H]2O[C@H](c3ccccc3)C=C[C@@H]2Oc2ccc(OC)cc2)C=C[C@@H]1Oc1ccc(OC)cc1`, the activity, negative = inhibition was -2.5% [at 11.4 µM]. Take `O=S(Cc1cc(Oc2ccccc2)nc(-c2ccccc2)n1)c1ccccc1` (stereo unspecified): the AC50 is 2.82 µM (active). For the molecule `Cc1ccccc1/C=C1\OC(=O)c2ccccc21`, the AC50 was 1.26 µM (active).

As to `CCOC(=S)NC(=O)c1sc2ccccc2c1Cl`, the AC50 is 1.58 µM (active). Same read-out and setting: the value for `CC(=O)N(/N=C1\Sc2ccccc2C1=O)c1ccccc1` was 2.24 µM (active); that for `CN(C)c1ncc2nc(-c3ccc(Cl)cc3)c(=O)n(Cc3cccs3)c2n1` was 1.58 µM (active).

Regarding `CCN(CC)CC#CCOC(=O)[C@@](O)(c1ccccc1)C1CCCCC1`, the AC50 is 3.98 µM (active). For the molecule `CS(=O)(=O)Nc1ccc(C(=O)N2CCN(c3ccccc3)CC2)cc1`, the “activity, negative = inhibition” value was -6.89%. Turning to `COc1cc2c(cc1OC)C(C(=O)Nc1ccc3c(c1)OCCO3)C(c1cccnc1)N(C)C2=O` (stereo unspecified), the “activity, negative = inhibition” value is -15.2%.

For the molecule `O=[N+]([O-])c1cccc(-c2nc(-c3ccncc3)no2)c1`, the AC50 is 0.631 µM (active). As to `CN1CC[C@@]2(CCN3CCc4c(oc5ccccc45)[C@@H]3C2)N(C)C1=O`, the “activity, negative = inhibition” value is -14.2%. Same read-out and setting: next, `CC(=O)NC1=NC(=O)C(C)S1` (stereo unspecified): 1.33%; `COc1ccc(O[C@H]2C=C[C@@H](c3ccccc3)O[C@H]2COC(=O)CC/C(C)=N\O[C@@H](C)c2cc(-c3c(C)cc(C)cc3C)no2)cc1`: -2.73% [at 11.4 µM]. `N#Cc1ccc(Oc2nc(C(N)=O)cc(-c3ccccc3)n2)cc1`: the AC50 was 2 µM (active). As for `COc1ccc(Oc2ncc3nc(C)c(=O)n(C[C@H]4CCCO4)c3n2)cc1`, the AC50 is 12.6 µM (active). On the same count and under the same terms, next, `O=C(O)CSc1sc(=S)sc1SCC(=O)O`: 12.6 µM (active). Turning to `Cc1cc(=O)oc(C)c1C(=O)NCc1ccccc1`, the “activity, negative = inhibition” value is -3.38%. Turning to `Cc1ccc(S(=O)(=O)c2cc(N3CCOCC3)nc(-c3ccccc3)n2)cc1`, the AC50 is 4.47 µM (active). On the same count and under the same terms, the value for `Clc1ccc2c(c1)C(c1cccs1)=NNC(c1cccnc1)=N2` was 3.16 µM (active). Consider `Cc1cc(C)n(-c2nc(SCCN(C)C)c3c4c(sc3n2)CCCC4)n1`, for which the AC50 is 14.1 µM (active). As for `COC(=O)c1cc(-c2ccccc2)sc1NC(=O)CN1C(=O)c2ccccc2C1=O`, the AC50 was 0.708 µM (active). As for `Cn1cc(-c2nc3cncnc3n(CCN)c2=O)c2ccccc21`, the concentration at half-maximal activity (AC50) was 6.31 µM (active). `Cc1cc(C)c(C#N)c(OCC(=O)c2ccc(Br)cc2)n1`: the half-maximal activity concentration (AC50) was 1.26 µM (active). Take `CN1CCN(c2ncncc2-c2ccc(N(C)C)cc2)CC1`: the AC50 is 12.6 µM (active).

The record behind these values is PubChem BioAssay AID1851 (National Center for Advancing Translational Sciences (NCATS), 2009).
